Source: PubChem BioAssay
Rows were chosen to be rich in hits. Some 9.4% of all compounds tested hit in one or more screens of this group.
ALDH1A1 block: inhibitors of human aldehyde dehydrogenase 1A1; P00352; Purified ALDH1A1, NADH fluorescence, propionaldehyde substrate; Potency, µM (highest dose often 75.3 µM), hits mostly inhibitors; actives 7.3% (n = 220,000); AID 1030; active = well fitted inhibition curve with a large enough effect, not every such curve was filed as active; inconclusive = small, poorly fitted or top-dose-only effect, or another doubt; inactive = no such curve, though single readings can be large or run the other way
Target sequence (P00352 whole entry, looked up): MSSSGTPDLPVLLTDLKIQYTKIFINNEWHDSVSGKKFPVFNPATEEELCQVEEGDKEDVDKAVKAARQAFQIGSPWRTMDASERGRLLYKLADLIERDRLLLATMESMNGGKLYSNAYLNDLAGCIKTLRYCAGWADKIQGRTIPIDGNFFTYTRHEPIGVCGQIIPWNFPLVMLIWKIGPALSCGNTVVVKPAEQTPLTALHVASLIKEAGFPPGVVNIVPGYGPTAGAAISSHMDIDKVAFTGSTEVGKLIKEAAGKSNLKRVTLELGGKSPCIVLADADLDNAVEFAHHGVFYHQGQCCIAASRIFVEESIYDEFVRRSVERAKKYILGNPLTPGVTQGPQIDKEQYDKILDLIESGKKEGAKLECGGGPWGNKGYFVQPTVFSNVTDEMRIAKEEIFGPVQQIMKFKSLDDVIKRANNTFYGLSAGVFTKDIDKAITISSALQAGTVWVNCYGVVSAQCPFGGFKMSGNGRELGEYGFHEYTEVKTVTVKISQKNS
IMPase Li inh: cell-permeable IMPase inhibitors with lithium potentiation; CHO-M1 cells, IP1 TR-FRET (IP-One), carbachol + lithium; Potency, µM (titrated, usually from 59.4 µM), usual class: inhibitors; actives 0.35% (n = 210,000); AID 1457;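 also: IP1 builds up when IMPase is blocked and the TR-FRET signal falls; nearly all actives have a fitted effect of over 50% in size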
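Concentration–response in CHO-M1 cells, lithium-potentiated; 30 min at 37C. IP1 detected by competitive TR-FRET after 10 min lysis at RT. Hill-fitted AC50.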
IMPase inh: membrane-permeable compound that blocks inositol monophosphatase. CHO-M1 cells, IP1 accumulation, HTRF TR-FRET ratio. AID 901. 120,000 tested, under 10 active. inhibition (IP1 accumulation), % at 46.1 µM. P97697; active = well fitted curve in the direction sought with a large enough effect in the signal ratio, not every such curve was filed as active; inconclusive = small, poorly fitted or top-dose-only effect, or a change in a side signal; inactive = no such curve, though single readings can be large or run the other way; the % refers to the signal ratio;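 also: cells stimulated with carbachol in lithium chloride buffer; higher means more IMPase inhibition seen as more IP1 and lower FRET ratio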
Target sequence (P97697 whole entry, looked up): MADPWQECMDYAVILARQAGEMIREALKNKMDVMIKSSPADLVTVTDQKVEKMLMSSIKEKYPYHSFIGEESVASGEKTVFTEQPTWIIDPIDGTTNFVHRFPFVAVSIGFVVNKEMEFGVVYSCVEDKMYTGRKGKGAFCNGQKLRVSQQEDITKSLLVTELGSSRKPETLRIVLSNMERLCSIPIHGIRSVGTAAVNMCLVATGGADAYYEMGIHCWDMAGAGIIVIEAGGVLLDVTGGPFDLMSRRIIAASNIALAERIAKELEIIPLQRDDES
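Measured: the HTRF emission ratio (665/620 nm) plus the 620 nm donor channel, each fitted to the Hill equation to give AC50. Cells were CHO-M1 given compounds up to 46 uM and a 30 min carbachol stimulation at 37C.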
HttQ103 aggreg: reduces HttQ103-GFP aggregates in PC12 cells; Potency, µM (top dose mostly 46.1 µM), usual class: inhibitors; PC12 HttQ103-GFP aggregates, Acumen cytometry, 40 h; actives 1.1% (n = 220,000); also: nearly all actives have a fitted effect of over 60% in size
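Inducible Q103 Huntingtin exon 1–GFP PC12 line, 1500 cells/well in phenol red free DMEM with 5% equine and 5% calf serum. Tebufenozide 100 nM induced expression; compounds titrated; aggregates quantified by cytometry.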
HPGD inh: blocks human HPGD enzyme activity | P15428 | purified HPGD, NADH fluorescence kinetic, PGE2 substrate | Potency, µM, actives largely listed as inhibitors | actives 4.3% (n = 150,000) | AID 894; active = well fitted inhibition curve with a large enough effect, not every such curve was filed as active; inconclusive = small, poorly fitted or top-dose-only effect, or another doubt; inactive = no such curve, though single readings can be large or run the other way
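20 nM HPGD preincubated 15 min at room temperature with compound in 50 mM Tris-HCl pH 8, 0.01% Tween 20. Started with 1 mM NAD+ and 30 uM prostaglandin E2; NADH fluorescence (360/450 nm) read 5 times over 30-s intervals, last minus first.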
HTT cytoprotect: cytoprotection in Huntington HTT-Q103 PC12 cell model; PC12 HTT-Q103 induced, cytoprotection, ATP luminescence, 40 h; Potency, µM (series often up to 56.4 µM), usual class: activators; actives 0.14% (n = 230,000); also: nearly all actives have a fitted effect of over 45% in size
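PC12 cells with ecdysone-inducible HTT exon 1 Q103-GFP, induced with 100 nM tebufenozide and co-treated with library compounds in a dose series (1536-well, 1500 cells/well). Cytoprotection read as ATP content by ATPlite luminescence.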
A number is an active result; [ ] = dose if it differs, or a comment. Unless noted, calls follow the shape of the dose curve; as a rule, active = well fitted curve in the direction sought with a large enough effect; inconclusive = small, poorly fitted or top-dose-only effect, or another doubt; inactive = no such curve, though single readings can be large; an effect the other way counts as inactive or inconclusive.

Screening COCCn1c(=O)c(-c2ccccc2)nc2cnc(Nc3ccccc3)nc21 returned ALDH1A1 block inactive, IMPase Li inh inactive, HPGD inh inactive and HTT cytoprotect inactive.
COc1cccc(CN2CCN(C(=O)Nc3ccc([N+](=O)[O-])cc3)CC2)c1 was read as ALDH1A1 block inconclusive, IMPase Li inh inactive, HttQ103 aggreg inconclusive and HTT cytoprotect inactive.
`C=CCn1c(SCC(=O)NC(=O)NC)nnc1C1CCCCC1` gave ALDH1A1 block inactive, IMPase Li inh inactive, HttQ103 aggreg inactive and HTT cytoprotect inactive.
`O=S(=O)(CCN1CCN(C(c2ccccc2)c2ccccc2)CC1)C(F)(F)F` gave ALDH1A1 block 0.35µM, IMPase Li inh inactive, IMPase inh inactive, HttQ103 aggreg inconclusive, HPGD inh inactive and HTT cytoprotect inconclusive.
For C=C1c2cccc(C(F)(F)F)c2O[C@H](C(=O)OCC)C1OC (mixture of isomers) the results were ALDH1A1 block inactive, IMPase Li inh inactive, HPGD inh inactive and HTT cytoprotect inactive.
CS(=O)(=O)n1nc(-c2ccc(Cl)cc2)nc1N was read as ALDH1A1 block inactive, IMPase Li inh inactive, HttQ103 aggreg inactive[9.22 µM] and HTT cytoprotect inactive[10 µM].
Screening [O-][N+]1(CC[N+]2([O-])CCCCC2)CCCCC1 returned ALDH1A1 block inactive[13.5 µM], IMPase Li inh inactive, HPGD inh inactive and HTT cytoprotect inactive[10 µM].
`COc1ccc(-n2nnnc2SCC(=O)c2cccc(OC)c2)cc1` gave ALDH1A1 block inactive, IMPase Li inh inactive, IMPase inh inactive, HttQ103 aggreg inactive, HPGD inh inactive and HTT cytoprotect inactive.
`Cc1csc(SCC(=O)Nc2c(C)n(C)n(-c3ccccc3)c2=O)n1` gave ALDH1A1 block inactive, IMPase Li inh inactive, IMPase inh inactive, HttQ103 aggreg inactive, HPGD inh inactive and HTT cytoprotect inactive.
For Cc1ccc(C(=O)CSc2nnc3c4ccccc4nc(C(C)(C)C)n23)cc1 the results were ALDH1A1 block inconclusive, IMPase Li inh inactive, HttQ103 aggreg inactive, HPGD inh inactive and HTT cytoprotect inactive[10 µM].
For Cc1cc(C(F)(F)F)nn1CC(=O)NNC(=S)Nc1cccc(Cl)c1 the results were ALDH1A1 block 20µM, IMPase Li inh inactive, IMPase inh inactive, HttQ103 aggreg inactive, HPGD inh inactive and HTT cytoprotect inactive.
Screening Cc1cccc(NC(=O)CSC2=Nc3ccccc3C3=NC(CCC(=O)NCc4ccc(F)cc4)C(=O)N23)c1 (centres undefined) returned IMPase inh inactive.
C=CCSc1n[nH]c(-c2ccc(OC)cc2)n1 was read as ALDH1A1 block inconclusive, IMPase Li inh inactive, IMPase inh inactive, HttQ103 aggreg inactive, HPGD inh 14µM and HTT cytoprotect inactive.
For Cc1cc(C)c(CN2CCN(Cc3ccc(C)o3)C(CCO)C2)c(-n2cccn2)c1 (centres undefined) the results were ALDH1A1 block inactive, IMPase Li inh inactive, HttQ103 aggreg inactive[9.22 µM] and HTT cytoprotect inactive[10 µM].
Screening CC1(C)CC(=O)c2c(noc2-c2ccccc2)C1 returned ALDH1A1 block inconclusive, IMPase Li inh inactive, IMPase inh inactive, HttQ103 aggreg inactive, HPGD inh 22µM and HTT cytoprotect inactive.
`Cc1ccc(NC(=O)c2cc(-n3cnnc3)ccc2Cl)cc1` gave ALDH1A1 block inactive, IMPase Li inh inactive, IMPase inh inactive, HttQ103 aggreg inactive, HPGD inh inactive and HTT cytoprotect inactive[10 µM].
For N#C/C(=C\c1ccc(Cl)cc1)C(=O)NCC1CCCO1 (centres undefined) the results were IMPase inh inactive.
Screening C=C(C)C(=O)/C=C/C=C/c1ccccc1 returned ALDH1A1 block inactive, IMPase Li inh inactive, HPGD inh inactive and HTT cytoprotect inactive.
`CCCC12CN3CC(C)(CN(C1)C3c1ccc3c(c1)OCO3)C2=O` (centres undefined) gave ALDH1A1 block 2µM, IMPase Li inh inactive, IMPase inh inactive, HttQ103 aggreg inactive, HPGD inh inactive and HTT cytoprotect inactive.
Screening O=C(NCCc1cn2ccccc2n1)c1cc(COc2ccc3ncccc3c2)on1 returned ALDH1A1 block inconclusive, HttQ103 aggreg 11µM and HTT cytoprotect inactive.
Screening CCOc1ccc(NC(=S)Nc2cccc3cnccc23)cc1 returned ALDH1A1 block 32µM, IMPase Li inh inactive, IMPase inh inactive, HttQ103 aggreg inactive, HPGD inh inactive and HTT cytoprotect inactive[1.9 µM].
For O=C(COC(=O)C1CC(=O)N(Cc2ccco2)C1)c1ccc(OC(=O)c2ccco2)cc1 (centres undefined) the results were ALDH1A1 block 1.6µM, IMPase Li inh inactive, IMPase inh inactive, HttQ103 aggreg inactive, HPGD inh 18µM and HTT cytoprotect inactive[10 µM].
For Cc1ccc(S(=O)(=O)/N=C2/NC(=O)/C(=C/c3ccc(Br)o3)S2)cc1 the results were ALDH1A1 block inactive, IMPase Li inh inactive, HttQ103 aggreg inactive, HPGD inh 14µM and HTT cytoprotect inactive[10 µM].
For O=[N+]([O-])c1ccc(O)c2ncccc12 the results were ALDH1A1 block inconclusive, IMPase Li inh inactive, HttQ103 aggreg 3.5µM, HPGD inh inactive and HTT cytoprotect inactive.
For C=CCNC(=O)CCCc1ccccc1 the results were ALDH1A1 block inactive, IMPase Li inh inactive, IMPase inh inactive, HttQ103 aggreg inactive, HPGD inh inactive and HTT cytoprotect inactive.
Screening COc1cccc(C2=CC(c3ccc(N(C)C)cc3)n3ncnc3N2)c1 (centres undefined) returned ALDH1A1 block 10µM, IMPase Li inh inactive, IMPase inh inactive, HttQ103 aggreg inconclusive, HPGD inh inactive and HTT cytoprotect inactive[0.074 µM].
CCCCCCCCCCCCCCCC[n+]1cccc2ccccc21 was read as ALDH1A1 block inactive, IMPase Li inh inactive, IMPase inh inactive, HttQ103 aggreg 7.9µM, HPGD inh inactive and HTT cytoprotect inactive[10 µM].
O=C(CCN1C(=O)C2CC=C(Cl)CC2C1=O)NCc1ccccc1 (centres undefined) was read as ALDH1A1 block inconclusive, IMPase Li inh inactive, IMPase inh inactive, HttQ103 aggreg inactive, HPGD inh inactive and HTT cytoprotect inactive[1.9 µM].
CCc1cc(C(=O)OC)c(NC(=O)CCC(=O)O)s1 was read as ALDH1A1 block 18µM, IMPase Li inh inactive, IMPase inh inactive, HttQ103 aggreg inactive, HPGD inh 13µM and HTT cytoprotect inactive[10 µM].
Cc1csc(NC(=O)c2ccc(C)c([N+](=O)[O-])c2)n1 was read as ALDH1A1 block inconclusive, IMPase Li inh inactive, HttQ103 aggreg inactive, HPGD inh 28µM and HTT cytoprotect inactive[10 µM].
C=CCSc1nnc(-c2ccccc2N=Cc2c(C)[nH]n(-c3ccccc3)c2=O)c(=O)[nH]1 was read as ALDH1A1 block inconclusive, IMPase Li inh inactive, IMPase inh inactive, HttQ103 aggreg inactive[9.22 µM], HPGD inh inactive and HTT cytoprotect inactive.
